Article PMC7862700, “An all-to-all approach to the identification of sequence-specific readers for epigenetic DNA modifications on cytosine”

Tests used:
Test in all cases: DAPPL (digital affinity profiling via proximity ligation, sequencing); 10 mM Tris-HCl pH 7.5, 50 mM NaCl, 1 mM DTT, 4% glycerol, room temperature, 30 min; GST-TFs on glutathione beads, 16-mer random dsDNA library, 0.1% formaldehyde crosslink after washing; high values mean tight binding
Settings in all cases: protein: recombinant; tags: N-terminal GST; dsDNA, one strand shown
[1] = molecular target: T1, GABPA (Homo sapiens, UniProt Q06546 1-454)
T1 sequence: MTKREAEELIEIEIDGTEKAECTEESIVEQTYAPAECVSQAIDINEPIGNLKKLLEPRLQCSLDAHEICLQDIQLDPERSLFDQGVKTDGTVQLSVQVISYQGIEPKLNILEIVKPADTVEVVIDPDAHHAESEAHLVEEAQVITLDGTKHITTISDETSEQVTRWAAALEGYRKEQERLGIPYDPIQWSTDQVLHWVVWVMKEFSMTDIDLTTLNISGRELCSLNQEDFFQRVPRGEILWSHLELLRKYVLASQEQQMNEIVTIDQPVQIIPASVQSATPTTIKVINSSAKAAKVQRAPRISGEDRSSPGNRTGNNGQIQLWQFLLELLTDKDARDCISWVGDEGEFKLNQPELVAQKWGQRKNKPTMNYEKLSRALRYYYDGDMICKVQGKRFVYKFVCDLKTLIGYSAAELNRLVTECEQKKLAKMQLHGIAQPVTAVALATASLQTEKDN
Outline: (§1)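 A tag-only sample was pooled with DNA-barcoded human transcription factors that had been expressed in yeast as GST fusions and captured on glutathione beads. The pools were incubated for 30 min at room temperature with 200 nmole of a random double-stranded 16-mer DNA library in Tris/NaCl/DTT/glycerol buffer, then washed, crosslinked with 0.1% formaldehyde, proximity-ligated (BsaI/T4 ligase, 1 h, 37 °C), PCR-amplified and sequenced on an Illumina NextSeq500. Binding signal is each hexamer's read frequency for a factor divided by its frequency for the tag-only sample.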

[2] = molecular target: ELF1 (Homo sapiens, UniProt P32519 1-619)
Sequence of ELF1 (P32519 whole entry): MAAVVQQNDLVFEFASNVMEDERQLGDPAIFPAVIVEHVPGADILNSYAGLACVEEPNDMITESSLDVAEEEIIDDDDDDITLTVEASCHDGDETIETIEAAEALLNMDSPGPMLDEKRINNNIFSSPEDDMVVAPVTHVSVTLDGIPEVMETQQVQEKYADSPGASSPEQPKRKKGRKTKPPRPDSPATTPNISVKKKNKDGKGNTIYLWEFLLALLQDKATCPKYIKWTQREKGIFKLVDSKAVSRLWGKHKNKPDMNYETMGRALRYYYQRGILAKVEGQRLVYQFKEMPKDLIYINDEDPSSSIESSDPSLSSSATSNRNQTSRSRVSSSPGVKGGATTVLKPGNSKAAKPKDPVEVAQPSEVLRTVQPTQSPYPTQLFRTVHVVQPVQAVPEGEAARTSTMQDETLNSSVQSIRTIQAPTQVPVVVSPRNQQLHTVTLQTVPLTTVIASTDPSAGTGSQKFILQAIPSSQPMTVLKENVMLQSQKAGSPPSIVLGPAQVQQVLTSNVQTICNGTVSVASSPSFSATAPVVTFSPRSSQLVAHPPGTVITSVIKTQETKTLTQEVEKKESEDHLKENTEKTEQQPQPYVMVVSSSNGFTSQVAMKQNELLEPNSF
Outline: as §1

[3] = molecular target: T2, ELK3 (Homo sapiens, UniProt P41970 1-407)
T2 sequence: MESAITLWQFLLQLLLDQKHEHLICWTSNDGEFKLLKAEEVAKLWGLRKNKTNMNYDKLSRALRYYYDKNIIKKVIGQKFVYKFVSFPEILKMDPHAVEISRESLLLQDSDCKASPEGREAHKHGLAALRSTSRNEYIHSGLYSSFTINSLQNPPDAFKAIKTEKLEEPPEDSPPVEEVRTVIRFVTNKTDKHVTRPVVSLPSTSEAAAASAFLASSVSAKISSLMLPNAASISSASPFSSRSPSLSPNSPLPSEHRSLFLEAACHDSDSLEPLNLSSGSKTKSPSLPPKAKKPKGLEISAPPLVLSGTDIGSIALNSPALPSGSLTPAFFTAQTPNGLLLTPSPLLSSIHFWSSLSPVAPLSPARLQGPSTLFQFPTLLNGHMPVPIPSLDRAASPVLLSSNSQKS
Outline: as §1

[4] = molecular target: ELF4 (Homo sapiens, UniProt Q99607 1-663)
Sequence of ELF4 (Q99607 whole entry): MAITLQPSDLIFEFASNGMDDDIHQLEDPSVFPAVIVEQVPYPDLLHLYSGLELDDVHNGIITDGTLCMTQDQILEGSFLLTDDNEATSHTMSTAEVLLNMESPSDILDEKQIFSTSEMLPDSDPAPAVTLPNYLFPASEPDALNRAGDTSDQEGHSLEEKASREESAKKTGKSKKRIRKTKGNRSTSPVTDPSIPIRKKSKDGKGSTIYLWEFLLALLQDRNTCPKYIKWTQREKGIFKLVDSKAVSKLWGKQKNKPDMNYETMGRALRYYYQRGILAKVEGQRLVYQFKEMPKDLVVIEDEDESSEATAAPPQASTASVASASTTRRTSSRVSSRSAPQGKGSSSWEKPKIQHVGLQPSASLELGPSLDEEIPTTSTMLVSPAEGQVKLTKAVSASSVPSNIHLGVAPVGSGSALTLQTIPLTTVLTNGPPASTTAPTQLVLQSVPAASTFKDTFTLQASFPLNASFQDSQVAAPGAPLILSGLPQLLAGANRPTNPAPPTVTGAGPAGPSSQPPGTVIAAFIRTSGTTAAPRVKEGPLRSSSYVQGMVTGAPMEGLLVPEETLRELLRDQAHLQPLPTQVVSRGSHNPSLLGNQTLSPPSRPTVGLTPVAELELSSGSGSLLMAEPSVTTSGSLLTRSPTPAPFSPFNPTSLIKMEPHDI
Outline: as §1

[5] = molecular target: T3, ELK4 (Homo sapiens, UniProt P28324-2 1-405)
T3 sequence: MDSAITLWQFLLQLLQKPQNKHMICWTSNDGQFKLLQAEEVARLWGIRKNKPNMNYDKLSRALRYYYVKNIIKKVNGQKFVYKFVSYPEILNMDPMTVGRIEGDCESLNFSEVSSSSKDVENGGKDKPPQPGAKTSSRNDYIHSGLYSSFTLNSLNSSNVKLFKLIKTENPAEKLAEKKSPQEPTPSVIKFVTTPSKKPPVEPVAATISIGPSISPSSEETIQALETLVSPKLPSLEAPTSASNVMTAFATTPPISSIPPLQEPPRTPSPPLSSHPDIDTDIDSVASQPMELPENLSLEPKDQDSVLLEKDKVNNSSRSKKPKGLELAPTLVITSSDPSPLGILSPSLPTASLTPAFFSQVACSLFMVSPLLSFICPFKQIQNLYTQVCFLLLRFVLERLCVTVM
Outline: as §1

[6] = molecular target: T4, ETV2 (Homo sapiens, UniProt O00321 1-342)
T4 sequence: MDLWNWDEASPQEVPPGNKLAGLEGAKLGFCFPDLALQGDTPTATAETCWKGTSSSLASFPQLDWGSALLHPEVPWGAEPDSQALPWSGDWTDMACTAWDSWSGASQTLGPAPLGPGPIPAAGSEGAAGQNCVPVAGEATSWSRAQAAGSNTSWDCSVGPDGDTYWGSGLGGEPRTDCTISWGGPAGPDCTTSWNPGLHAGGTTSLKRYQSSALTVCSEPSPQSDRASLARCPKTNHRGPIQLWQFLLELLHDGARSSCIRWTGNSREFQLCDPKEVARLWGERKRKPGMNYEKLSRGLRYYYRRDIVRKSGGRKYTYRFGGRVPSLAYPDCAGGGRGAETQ
Outline: as §1

[7] = molecular target: T5, ERF (Homo sapiens, UniProt P50548 1-548)
T5 sequence: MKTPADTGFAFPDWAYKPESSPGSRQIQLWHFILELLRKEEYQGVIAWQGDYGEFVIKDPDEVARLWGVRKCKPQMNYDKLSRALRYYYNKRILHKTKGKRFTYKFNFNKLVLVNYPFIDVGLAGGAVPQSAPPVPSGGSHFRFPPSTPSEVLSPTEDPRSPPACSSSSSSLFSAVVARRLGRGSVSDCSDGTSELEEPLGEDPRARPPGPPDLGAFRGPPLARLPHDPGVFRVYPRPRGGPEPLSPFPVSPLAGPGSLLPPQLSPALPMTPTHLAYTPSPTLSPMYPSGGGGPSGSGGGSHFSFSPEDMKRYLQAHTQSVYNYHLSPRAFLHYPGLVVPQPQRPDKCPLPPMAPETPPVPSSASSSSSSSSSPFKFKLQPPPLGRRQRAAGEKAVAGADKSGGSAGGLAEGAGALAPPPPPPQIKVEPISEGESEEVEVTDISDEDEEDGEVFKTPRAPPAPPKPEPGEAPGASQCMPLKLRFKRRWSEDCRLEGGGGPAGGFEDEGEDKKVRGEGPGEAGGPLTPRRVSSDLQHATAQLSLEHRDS
Outline: as §1

[8] = molecular target: SPI1 (Homo sapiens, UniProt P17947 1-270)
Outline: as §1

[9] = molecular target: SPIB (Homo sapiens, UniProt Q01892 1-262)
Sequence of SPIB (Q01892 whole entry): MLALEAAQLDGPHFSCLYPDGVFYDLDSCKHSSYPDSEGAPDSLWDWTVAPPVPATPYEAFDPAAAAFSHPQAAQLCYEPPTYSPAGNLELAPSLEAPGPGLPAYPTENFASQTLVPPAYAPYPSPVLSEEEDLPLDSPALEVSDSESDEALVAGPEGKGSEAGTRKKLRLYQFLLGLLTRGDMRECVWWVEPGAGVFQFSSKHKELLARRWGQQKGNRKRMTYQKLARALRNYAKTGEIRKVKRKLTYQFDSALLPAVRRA
Outline: as §1

[10] = molecular target: T6, FEV (Homo sapiens, UniProt Q99581 1-238)
T6 sequence: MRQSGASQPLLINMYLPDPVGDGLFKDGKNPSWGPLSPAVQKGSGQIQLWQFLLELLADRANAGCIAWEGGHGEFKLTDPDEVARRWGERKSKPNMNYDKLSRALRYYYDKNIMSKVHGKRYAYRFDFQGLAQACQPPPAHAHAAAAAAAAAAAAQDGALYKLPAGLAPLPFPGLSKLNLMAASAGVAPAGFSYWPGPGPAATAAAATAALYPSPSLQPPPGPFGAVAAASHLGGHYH
Outline: as §1

[11] = molecular target: T7, ETS2 (Homo sapiens, UniProt P15036 1-469)
T7 sequence: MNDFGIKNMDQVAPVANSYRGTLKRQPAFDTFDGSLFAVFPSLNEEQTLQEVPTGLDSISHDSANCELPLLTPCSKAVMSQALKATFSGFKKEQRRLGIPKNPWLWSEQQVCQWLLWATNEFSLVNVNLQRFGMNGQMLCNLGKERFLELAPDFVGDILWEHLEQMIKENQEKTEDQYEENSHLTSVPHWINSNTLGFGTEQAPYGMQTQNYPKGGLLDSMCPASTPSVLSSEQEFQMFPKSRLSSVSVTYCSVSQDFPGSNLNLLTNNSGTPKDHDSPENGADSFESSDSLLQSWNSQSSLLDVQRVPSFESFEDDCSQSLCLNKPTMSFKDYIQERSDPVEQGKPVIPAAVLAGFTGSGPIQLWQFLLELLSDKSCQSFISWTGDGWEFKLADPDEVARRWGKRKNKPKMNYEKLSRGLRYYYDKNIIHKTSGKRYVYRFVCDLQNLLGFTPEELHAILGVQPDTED
Outline: as §1

[12] = molecular target: T8, ELK1 (Homo sapiens, UniProt P19419 1-428)
T8 sequence: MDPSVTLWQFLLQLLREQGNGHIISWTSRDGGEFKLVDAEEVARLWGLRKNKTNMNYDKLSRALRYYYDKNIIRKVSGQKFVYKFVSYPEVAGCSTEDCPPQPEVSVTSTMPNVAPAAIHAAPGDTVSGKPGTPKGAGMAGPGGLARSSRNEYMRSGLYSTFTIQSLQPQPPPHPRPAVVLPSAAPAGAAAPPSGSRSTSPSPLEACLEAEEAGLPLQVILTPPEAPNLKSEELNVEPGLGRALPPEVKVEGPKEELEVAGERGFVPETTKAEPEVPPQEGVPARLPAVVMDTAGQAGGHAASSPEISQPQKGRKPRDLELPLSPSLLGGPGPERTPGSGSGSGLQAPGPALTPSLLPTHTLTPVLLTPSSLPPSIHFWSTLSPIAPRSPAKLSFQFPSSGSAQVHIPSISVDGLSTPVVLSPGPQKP
Outline: as §1

[13] = molecular target: T9, ERG (Homo sapiens, UniProt P11308 1-479)
T9 sequence: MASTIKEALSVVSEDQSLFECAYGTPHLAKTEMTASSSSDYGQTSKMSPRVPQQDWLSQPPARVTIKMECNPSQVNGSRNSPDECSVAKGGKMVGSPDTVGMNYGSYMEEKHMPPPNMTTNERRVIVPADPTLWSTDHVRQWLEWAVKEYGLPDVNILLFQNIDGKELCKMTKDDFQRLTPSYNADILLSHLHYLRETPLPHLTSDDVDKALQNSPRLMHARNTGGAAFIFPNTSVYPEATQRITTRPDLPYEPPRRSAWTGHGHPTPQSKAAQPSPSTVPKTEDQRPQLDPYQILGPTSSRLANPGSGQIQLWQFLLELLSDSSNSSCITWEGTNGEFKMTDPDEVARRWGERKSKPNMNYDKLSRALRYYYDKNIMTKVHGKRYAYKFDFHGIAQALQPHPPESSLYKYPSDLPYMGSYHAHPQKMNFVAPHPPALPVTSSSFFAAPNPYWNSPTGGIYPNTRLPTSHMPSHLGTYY
Outline: as §1

[14] = molecular target: T10, ELF3 (Homo sapiens, UniProt P78545 1-371)
T10 sequence: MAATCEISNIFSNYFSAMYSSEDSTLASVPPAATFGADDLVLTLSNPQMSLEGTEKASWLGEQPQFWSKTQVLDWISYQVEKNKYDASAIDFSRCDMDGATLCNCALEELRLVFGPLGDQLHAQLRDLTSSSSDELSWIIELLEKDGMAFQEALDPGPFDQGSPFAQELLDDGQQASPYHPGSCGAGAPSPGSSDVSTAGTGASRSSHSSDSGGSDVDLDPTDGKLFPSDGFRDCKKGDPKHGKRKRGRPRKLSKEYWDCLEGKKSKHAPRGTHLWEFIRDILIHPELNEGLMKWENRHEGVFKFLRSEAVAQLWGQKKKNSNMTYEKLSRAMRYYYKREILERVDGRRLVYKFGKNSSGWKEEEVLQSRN
Outline: as §1

[15] = molecular target: ETV1 (Homo sapiens, UniProt P50549 1-477)
Sequence of ETV1 (P50549 whole entry): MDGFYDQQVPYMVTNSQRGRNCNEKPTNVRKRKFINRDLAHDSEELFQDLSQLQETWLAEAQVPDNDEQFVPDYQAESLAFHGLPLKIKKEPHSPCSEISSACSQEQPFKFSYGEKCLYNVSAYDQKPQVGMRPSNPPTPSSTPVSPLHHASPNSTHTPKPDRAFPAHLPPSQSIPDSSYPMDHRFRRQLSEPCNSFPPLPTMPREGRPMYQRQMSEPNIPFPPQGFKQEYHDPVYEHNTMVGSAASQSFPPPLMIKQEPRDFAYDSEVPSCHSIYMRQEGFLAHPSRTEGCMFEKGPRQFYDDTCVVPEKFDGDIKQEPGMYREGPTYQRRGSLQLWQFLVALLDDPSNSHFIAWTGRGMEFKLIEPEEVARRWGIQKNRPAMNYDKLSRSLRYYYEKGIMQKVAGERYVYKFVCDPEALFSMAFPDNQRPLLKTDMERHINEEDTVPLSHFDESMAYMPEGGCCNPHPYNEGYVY
Outline: as §1

CGCACC
binding signal [1]: 1.03 fold enrichment (6-mer frequency, TF over GST control)
binding signal [2]: 1.03 fold enrichment (6-mer frequency, TF over GST control)
binding signal [3]: 1.05 fold enrichment (6-mer frequency, TF over GST control)
binding signal [4]: 1.03 fold enrichment (6-mer frequency, TF over GST control)
binding signal [5]: 1.13 fold enrichment (6-mer frequency, TF over GST control)
binding signal [6]: 1.1 fold enrichment (6-mer frequency, TF over GST control)
binding signal [7]: 1.01 fold enrichment (6-mer frequency, TF over GST control)

GTTAGC
binding signal [8]: 1.01 fold enrichment (6-mer frequency, TF over GST control)
binding signal [9]: 1 fold enrichment (6-mer frequency, TF over GST control)
binding signal [10]: 1 fold enrichment (6-mer frequency, TF over GST control)
binding signal [4]: 1.06 fold enrichment (6-mer frequency, TF over GST control)
binding signal [6]: 1.17 fold enrichment (6-mer frequency, TF over GST control)
binding signal [7]: 1.02 fold enrichment (6-mer frequency, TF over GST control)
binding signal [11]: 1.01 fold enrichment (6-mer frequency, TF over GST control)

GTCACC
binding signal [4]: 1.01 fold enrichment (6-mer frequency, TF over GST control)

ATAGTG
binding signal [5]: 1.06 fold enrichment (6-mer frequency, TF over GST control)

CAATGA
binding signal [12]: 1.04 fold enrichment (6-mer frequency, TF over GST control)
binding signal [1]: 1.05 fold enrichment (6-mer frequency, TF over GST control)
binding signal [13]: 1.03 fold enrichment (6-mer frequency, TF over GST control)
binding signal [2]: 1.06 fold enrichment (6-mer frequency, TF over GST control)
binding signal [3]: 1.04 fold enrichment (6-mer frequency, TF over GST control)
binding signal [4]: 1.01 fold enrichment (6-mer frequency, TF over GST control)
binding signal [5]: 1.12 fold enrichment (6-mer frequency, TF over GST control)
binding signal [14]: 1.15 fold enrichment (6-mer frequency, TF over GST control)
binding signal [15]: 1.01 fold enrichment (6-mer frequency, TF over GST control)
binding signal [7]: 1.06 fold enrichment (6-mer frequency, TF over GST control)
binding signal [11]: 1.03 fold enrichment (6-mer frequency, TF over GST control)
